One test addresses Albumin (Bos taurus) (UniProt P02769). As to the kind of experiment: compounds binding labelled BSA control protein – biochemical, small-molecule microarray, Alexa647 label, 635/667 nm fluorescence, artefact control for SMM control protein annotation, profiling panel (AID 1118).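 Note: score merges 667 nm emission intensity and signal-to-noise per printed compound spot.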 The following applies: BSA-A647 binding, fluorescence 635 nm, higher = more signal.
Test [1] can be described thus: probe aXIP binding to arrayed compounds – biochemical, NeuroSMM set, 635/667 nm fluorescence, primary screen (AID 1119).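 Note: probe is the protein aXip251-270 applied at 1 µg/mL to compound-printed slides; binding of probe to printed compounds measured as 667 nm fluorescence plus signal to noise.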 As to conditions: small-molecule microarray, higher = more signal, called active from +8 up or from −8 down.
Test [2] can be described thus: probe aNOTCH3 binding on compound microarray – biochemical, small-molecule microarray, 635/667 nm fluorescence, primary screen (AID 1120).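 Note: probe is a biotin-tagged antibody raised against NOTCH3 rather than NOTCH3 protein; score merges spot fluorescence near 667 nm with spot signal to noise.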 As to conditions: higher = more signal.
The nature of test [3]: probe aNOTCH2 binding on compound microarray – biochemical, small-molecule microarray, 635/667 nm fluorescence, primary screen (AID 1121).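 Note: score merges feature fluorescence read at 667 nm with its signal to noise.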 As to conditions: higher = more signal.
For test [4], the target named is Carbonic anhydrase 2 (Homo sapiens) (UniProt P00918). Briefly: compounds binding carbonic anhydrase 2 – biochemical, small-molecule microarray, Alexa647-labelled CAII, profiling panel (AID 1122). The following applies: CAII-A647 binding fluorescence, higher = more signal.
Test [5] in a line: COS7 lysate on small-molecule microarray, probe aHis, 635 nm (AID 1123).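 Note: z-score combines 667nm fluorescence intensity with signal-to-noise per printed compound spot.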 As to conditions: COS7 cell lysate, fluorescence, higher = more signal.
A short description of test [6]: probe aLAP1 signal on lysate-treated microarray – cell lysate, small-molecule microarray, COS7 lysate, primary screen (AID 1124).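 Note: lysate comes from COS7 cells expressing LAP1 and is applied at 0.3 µg/mL; score merges spot fluorescence near 667 nm with signal-to-noise over triplicate slides.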 As to conditions: probe aLAP1, fluorescence, higher = more signal.
For the next test, the system named is Sam68 (KHDRBS1). Briefly: compounds binding KHDRBS1 protein – biochemical, small-molecule microarray, 635 nm fluorescence, primary screen (AID 1125).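 Note: score merges 667 nm channel intensity with signal to noise over triplicate slides.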 As to conditions: higher = more signal.
Test [7] concerns Chordin-like protein 2 (CHRDL2). Briefly: compounds binding chordin-like 2 – biochemical, small-molecule microarray, 635 nm fluorescence, primary screen (AID 1126).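 Note: printed compound slides probed with Chrdl2 protein at 4 µg/mL for 1 h at 4 C; score merges 667 nm emission intensity with signal to noise over three replicate slides.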 The following applies: fluorescence 635 nm, higher = more signal.
The target in test [8] is Concanavalin-A (Canavalia ensiformis) (UniProt P02866). As to the kind of experiment: compounds binding concanavalin A lectin – biochemical, small-molecule microarray, Alexa647 label, 635 nm, artefact control for SMM control protein annotation, primary screen (AID 1127).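 Note: z combines 667 nm emission intensity with signal-to-noise across three replicate slides.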 The following applies: ConA-A647 binding fluorescence, higher = more signal.

Our source for the composite z-score and composite Z-score values is PubChem BioAssay.

“And” between values parts separate entries of the source, which are not always exact repeats. Equal entries are not always repeated. The source made the active and inactive calls.

Albumin (Bos taurus), sequence (P02769 whole entry, looked up): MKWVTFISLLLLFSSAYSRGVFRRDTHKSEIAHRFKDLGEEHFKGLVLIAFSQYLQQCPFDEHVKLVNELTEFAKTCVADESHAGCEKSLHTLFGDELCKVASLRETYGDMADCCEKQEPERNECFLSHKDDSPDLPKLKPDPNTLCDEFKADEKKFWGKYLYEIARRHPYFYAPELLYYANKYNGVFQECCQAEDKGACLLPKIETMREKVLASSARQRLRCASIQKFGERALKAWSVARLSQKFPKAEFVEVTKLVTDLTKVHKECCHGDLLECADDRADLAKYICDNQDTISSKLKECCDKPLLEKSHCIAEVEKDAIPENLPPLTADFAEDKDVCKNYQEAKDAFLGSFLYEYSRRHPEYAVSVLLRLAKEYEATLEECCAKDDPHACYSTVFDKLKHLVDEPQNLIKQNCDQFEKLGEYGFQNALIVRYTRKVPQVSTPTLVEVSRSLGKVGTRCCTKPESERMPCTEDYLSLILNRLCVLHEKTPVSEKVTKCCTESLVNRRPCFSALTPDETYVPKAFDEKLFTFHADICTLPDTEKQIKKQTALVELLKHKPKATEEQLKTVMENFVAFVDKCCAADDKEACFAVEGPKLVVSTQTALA
Concanavalin-A (Canavalia ensiformis), sequence (P02866 whole entry, looked up): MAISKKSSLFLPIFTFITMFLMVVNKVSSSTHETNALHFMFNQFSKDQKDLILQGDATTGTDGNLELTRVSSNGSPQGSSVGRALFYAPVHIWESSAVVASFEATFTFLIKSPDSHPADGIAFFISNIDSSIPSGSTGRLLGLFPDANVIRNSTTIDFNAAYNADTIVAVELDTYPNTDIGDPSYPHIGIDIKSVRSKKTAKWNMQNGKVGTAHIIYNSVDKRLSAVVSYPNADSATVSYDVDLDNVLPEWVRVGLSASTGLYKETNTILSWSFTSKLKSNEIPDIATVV

For `CC(C)=NOC[C@@H](O)COCc1ccco1`, the composite z-score was -0.206 with Albumin (Bos taurus); -0.0328 in test [2]; -0.132 in test [3]; -0.637 in test [4]; -0.115 in test [5]; -0.353 in test [6]. Besides, the composite z-score with Sam68 (KHDRBS1) was -2.3; in [7] it was 0.397; in test [8], -0.703. The composite Z-score in test [1] was 1.56 (inactive).

On to `CCC[C@@H]1C[C@@]1(CCC)[C@@H](NC(=O)c1ccc(-c2ccccc2)cc1)c1cccc(Cl)c1`, for which the composite z-score in the test with Albumin (Bos taurus) was -0.0449 and 0.93; in test [2], 1.31 and -0.0569; in test [3] it was 0.723 and 0.0809; in [4], 0.305 and 0.812; in test [5], 2.51 and 1.41; in test [6] it was 0.421 and -0.244. The composite z-score in the test with Sam68 (KHDRBS1) is -0.546 and 0.593; in test [7], 0.844 and -0.561; in test [8], -1.47 and 0.217. In addition, the composite Z-score in [1] was -0.281 (inactive) and -0.599 (inactive).

In the case of `C=CCN(CCCC)C(=O)C1N(C(C)(C)CO)C(=O)C2C(C(=O)O)C3C=CC21O3` (stereo not given), the composite z-score in the test with Albumin (Bos taurus) was -0.0353 and -0.347; in test [2], -0.589 and -0.497; in test [3], -0.161 and 0.544; in test [4] it was 0.909 and 0.619; in [5], 0.12 and -0.103; in [6] it was -0.2 and -0.226. Besides, the composite z-score was -1.62 and -1.72 in the test on Sam68 (KHDRBS1); -3.25 and -1.75 in test [7]; -1.25 and -2.32 in [8]. Further, in [1], the composite Z-score was -0.726 (inactive) and -1.17 (inactive).

On to `CC(CO)N1C(=O)[C@@H]2C3C(=O)OCCC=C[C@H]3OC23C=CCN(Cn2nnc4ccccc42)C(=O)[C@@H]13` (stereo not given in full), for which the composite z-score was -0.169 and 0.923 with Albumin (Bos taurus); -0.374 and -0.15 in [2]; -0.14 and -0.0191 in [3]; 0.939 and 0.856 in test [4]; 0.342 and -0.478 in test [5]; 0.102 and 0.397 in test [6]. Also, the composite z-score in the test on Sam68 (KHDRBS1) is -0.821 and -0.291; in test [7], -2.19 and 0.0479; in test [8] it was -0.221 and -0.0699. The composite Z-score in [1] was 0.318 (inactive) and 0.418 (inactive).

`Cc1ccc(S(=O)(=O)OC[C@@H]2CN3[C@@H](CC[C@@H](C)[C@@H]3c3ccc(Br)cc3)C(=O)O2)cc1`: the composite z-score was 0.278 and 0.51 with Albumin (Bos taurus); 0.062 and 0.0051 in test [2]; -0.124 and -0.0326 in test [3]; 0.11 and 0.427 in test [4]; -0.0886 and 0.315 in test [5]; -0.162 and 0.565 in [6]. For the same compound, the composite z-score in the test with Sam68 (KHDRBS1) was 0.418 and 0.99; in test [7], 0.251 and 0.327; in [8], 0.446 and 0.54. In [1], the composite Z-score is -0.19 (inactive) and 0.177 (inactive).

Consider `CC(C)OC(=O)C=C1C[C@@H](c2cccc(C(F)(F)F)c2)O[C@@H](c2cccc(C(F)(F)F)c2)O1`, for which the composite z-score with Albumin (Bos taurus) is 0.516 and 0.8; in test [2], -0.166 and -0.257; in test [3] it was -0.0597 and -0.118; in test [4], 0.407 and 0.738; in test [5], 2.3 and 0.841; in test [6] it was 1.56 and 0.103. Also, the composite z-score in the test on Sam68 (KHDRBS1) is -0.167 and 1.11; in [7], -0.24 and -0.619; in [8] it was 0.711 and 1.06. The composite Z-score in test [1] was -0.313 (inactive) and -0.0102 (inactive).

As to `O=C(NN=C1C[C@@H](O)[C@@H](O)[C@@H]2[C@@H]3C(=O)N(Cc4ccc5c(c4)OCO5)C(=O)[C@@H]3CC[C@H]12)OCc1ccccc1`, the composite z-score was -0.401 with Albumin (Bos taurus); 0.157 in test [2]; -0.11 in [3]; -0.612 in [4]; -0.648 in [5]; -0.21 in test [6]. Besides, the composite z-score in the test on Sam68 (KHDRBS1) is 0.0918; in test [7] it was -0.556; in test [8], -0.232. Besides, in test [1], the composite Z-score was -0.0252 (inactive).

In the case of `C[C@@H](ON=C1[C@H]2CCn3c(=O)n(-c4ccccc4)c(=O)n3[C@H]2[C@H](O)[C@@H]2O[C@H]12)c1cn([C@H](CO)Cc2ccccc2)nn1`, the composite z-score was 0.0073 with Albumin (Bos taurus); -0.216 in test [2]; -0.17 in test [3]; -0.0324 in [4]; 0.392 in test [5]; 0.012 in [6]. The composite z-score was found to be 0.209 in the test on Sam68 (KHDRBS1), 0.353 in test [7] and 0.349 in test [8]. Also, in test [1], the composite Z-score is 0.116 (inactive).
